Molecules are shown by their SMILES. This is part of a sample that, as a whole, favours compounds with a hit. Of some 83,000 tested, about 20% had one in any assay.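 Cells were grown in 96-well plates and exposed to the test compound at a single concentration for 48 hours; results are reported as percent growth, with values below 10 considered active.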 Values without a mark were called inactive. Calls of active or inactive are those of the source.

This experiment has as its system UO-31 renal. Nature of the experiment: NCI-60 one-dose screen, 48 h (100 = growth as untreated, 0 = no growth, -100 = all killed). The note with it: 10 µM unless noted.
Take `COc1cc2c(cc1O)CC[C@@H]1[C@@H]2CC[C@]2(C)[C@@H](NCCN(C)C)CC[C@@H]12`: the growth is -84.1% (active). `COc1cccc2c1C(=O)c1c(O)c3c(c(O)c1C2=O)C[C@](O)(C(=O)CO)C[C@H]3O[C@@H]1C[C@@H](NC(=O)CCCN(C)C2(c3ccc(F)cc3)CC3CCC2C3)[C@H](O)[C@@H](C)O1` (stereo partly drawn): the growth is 71.7%. As to `O=c1cc(CSc2nnc(SCc3cc(=O)oc4c3ccc3ccccc34)o2)c2ccc3ccccc3c2o1`, the growth is 81.2%.

For `COc1cc2c(cc1O)CC[C@@H]1[C@@H]2CC[C@]2(C)[C@@H](OCCN(C)C)CC[C@@H]12`, the growth was 72.3%. Consider `COc1ccc(-c2nnc(SCC(=O)c3ccc(Cl)cc3)o2)cc1`, for which the growth is 99.8%. `NC(=NCCCOc1ccc(Cl)cc1)Nc1ccc(C(F)(F)F)cc1`: the growth is 37.1%.

With `CCCCC[C@H]1C/C=C2/C(=O)C=C[C@@H]2C/C=C\CCCC(=O)O1`, the growth is -96.5% (active). For the compound `CNC(=O)c1cc(Oc2ccc(NC(=O)Nc3ccc(Cl)c(OC(F)(F)F)c3)c(F)c2)ccn1`, the growth was 23%. For `COc1ccc2c(c1)C(=O)/C(=C/c1cccnc1)CC2` the value was 92.3%; for `COc1cccc(-c2nc(SCC(=O)Nc3ccc(C(=O)/C=C/c4ccc(OC)c(OC)c4)cc3)[nH]c(=O)c2C#N)c1`, 79.3%. In the case of `CCCn1c(=O)[nH]c(N)c([C@H]2c3ccccc3Oc3[nH]c(=O)n(CCC)c(=O)c32)c1=O`, the growth is 78.8%. For the compound `C=C1C(=O)O[C@H]2[C@H]1CC/C(COC(=O)NCc1ccc(OC)c(OC)c1)=C\CC[C@@]1(C)O[C@@H]21`, the growth is 56.7%. As to `N#CN1CC[C@H](C(=O)Nc2cc3cc(C(N)=O)ccc3cn2)C1`, the growth is 17.7%. For `O=C1c2c(O)cc(O)cc2-c2c(-c3ccc(O)cc3)oc3cc(O)cc1c23`, the growth is 12.7%. The figure for `O=C1/C(=C/c2ccccc2O)N=C2SCCCN12` is 84%; for `COc1ccc(CN2c3ccccc3Sc3ccccc32)c(C(F)(F)F)c1` it is 45.6%; for `COc1ccc(-c2nc(SCC(=O)Nc3ccc(C(=O)/C=C/c4ccc(Cl)cc4)cc3)[nH]c(=O)c2C#N)cc1` it is 89.1%.

On to `COc1ccc2c(c1)CC/C(=C\c1cncc(Br)c1)C2=O`, for which the growth was 96.5%. The figure for `COc1ccc2c(c1)C(=O)/C(=C/c1ccccn1)CC2` is 90%. The figure for `Cc1nc(Nc2ccc(F)c(Cl)c2)sc1C(=O)O` is -8.39% (active).

Turning to `CCOC(=O)c1sc(Nc2ccc(Cl)cc2)nc1C`, the growth is -9.64% (active).

Turning to `CC(=O)c1cc(C(=O)c2ccc3c(c2)Sc2ccccc2N3)n2ccccc12`, the growth is 19.9%.

With `CC(=O)O[C@H]1C(=O)[C@@]2(C)[C@H]([C@H](OC(=O)c3ccccc3)[C@]3(O)C[C@H](OC(=O)[C@H](OC(=O)CCC(=O)OC4CCC(S/N=C(N)/N=C(\N)N(C)C)CC4)[C@@H](NC(=O)c4ccccc4)c4ccccc4)C(C)=C1C3(C)C)[C@]1(OC(C)=O)CO[C@@H]1C[C@@H]2O` (stereo partly drawn), the growth was 47.3%.

For the compound `CC(=O)OC[C@H]1O[C@H](OC(C)=O)[C@H](NC(=O)/C=C/CCl)[C@@H](OC(C)=O)[C@@H]1OC(C)=O`, the growth is 103%. The figure for `COc1cc(-c2nc(C(=O)NCC(=O)NO)nn2-c2ccc(Cl)cc2)cc(OC)c1OC` is 83.5%.

Take `C=C1C(=O)O[C@H]2[C@H]1CC/C(COC(=O)NCCc1ccc(OC)c(OC)c1)=C\CC[C@@]1(C)O[C@@H]21`: the growth is 43%. In the case of `CC/C=C\C[C@H](O)C/C=C1/C(=O)C=C[C@@]1(C)C/C=C\CCCC(=O)OC`, the growth is 92.1%. On to `Cc1ccc2oc(=O)cc(C3c4ccc([nH]4)C(c4cc(=O)oc5ccc(C)cc45)c4ccc([nH]4)C(c4cc(=O)oc5ccc(C)cc45)c4ccc([nH]4)C(c4cc(=O)oc5ccc(C)cc45)c4ccc3[nH]4)c2c1` (stereo not drawn), for which the growth was -24.7% (active).

In the case of `COc1cccc2c1C(=O)c1c(O)c3c(c(O)c1C2=O)C[C@](O)(C(=O)CO)C[C@H]3O[C@@H]1C[C@@H](NC(=O)CCCCCN(C)C2(c3ccc(F)cc3)CC3CCC2C3)[C@H](O)[C@@H](C)O1` (stereo partly drawn), the growth is 62.8%. For `NC(=NCCCC1(c2ccccc2)CCCC1)Nc1ccc(Cl)cc1`, the growth was 58.5%. As to `CCC#CC[C@H](O)C/C=C1/C(=O)C=C[C@@H]1C/C=C\CCCC(=O)OC`, the growth is -65.4% (active). On to `O=c1oc2c(C(F)(F)F)cccc2cc1-c1csc(Nc2ccc(OCCF)cc2)n1`, for which the growth is 40.3%. Turning to `CNC(=O)c1cc(Oc2ccc(NC(=O)Nc3ccc(Cl)c(SC)c3)c(F)c2)ccn1`, the growth is 42.6%. Regarding `c1ccc2[nH]c(-c3ccc(Nc4nc(N5CCCC5)nc5[nH]ncc45)cc3)nc2c1`, the growth was -27.1% (active). As to `CC/C=C\C/C=C\C[C@H]1C/C=C2/C(=O)C=C[C@@H]2C/C=C\CCC(=O)O1`, the growth is -49.7% (active). Turning to `COc1ccc(CN2c3ccccc3Sc3ccccc32)cc1O`, the growth is 24.4%. In the case of `CCOc1ccc(-n2nc(C(=O)Nc3cc(OC)c(OC)c(OC)c3)nc2-c2cc(OC)c(OC)c(OC)c2)cc1`, the growth is 52.6%. For `CC/C=C\C[C@H]1C/C=C2/C(=O)C=C[C@H]2C/C=C\CCCC(=O)O1` the value was 55.5%.

The values above are taken from PubChem BioAssay (NCI).
